The campaign covered roughly 39,000 compounds. About 3,300 (8.5%) were called active. Only a selection was taken, and actives are over-represented in it overall.

This experiment concerns HepG2. The experiment in a line: cytotoxicity call (relative viability < 0.9). The following applies: 10 µM.
`CC(C)NC(=O)N(C)C[C@H]1Oc2ccc(NC(=O)CCC(F)(F)F)cc2C(=O)N([C@H](C)CO)C[C@H]1C`: the cytotoxicity call was “inactive”.

On to `C[C@@H]1CN([C@H](C)CO)C(=O)c2cc(NC(=O)Nc3cccc4ccccc34)ccc2O[C@@H](C)CCCCO[C@H]1CN(C)Cc1ccc2c(c1)OCO2`, for which the cytotoxicity call was “active”. Turning to `COCCNC(=O)C[C@@H]1C[C@@H]2c3cc(NC(=O)COC)ccc3O[C@@H]2[C@@H](CO)O1`, the cytotoxicity call is “inactive”.

For `CC(C)(C)c1cc(C(=O)NN)no1`, the cytotoxicity call is “inactive”. Regarding `COCC#Cc1cnc2c(c1)C(=O)N([C@H](C)CO)C[C@@H](C)[C@@H](CN(C)C(=O)CN1CCOCC1)O2`, the cytotoxicity call was “inactive”.

Consider `COc1ccc(S(=O)(=O)Nc2ccc3c(c2)C(=O)N([C@H](C)CO)C[C@H](C)[C@@H](CN(C)C(=O)Nc2ccc4c(c2)OCO4)OCCCC[C@@H](C)O3)cc1`, for which the cytotoxicity call was “inactive”.

For the compound `C[C@H]1CCCCO[C@H](CN(C)C(=O)Nc2ccc(C(F)(F)F)cc2)[C@@H](C)CN([C@@H](C)CO)C(=O)c2cc(NC(=O)NC3CCCCC3)ccc2O1`, the cytotoxicity call is “inactive”. Regarding `Cc1c(-c2ccc(C(N)=O)c3[nH]c4cc(C(C)(C)O)ccc4c23)cccc1-n1cnc2ccccc2c1=O`, the cytotoxicity call was “active”.

For `C[C@H](CO)N1C[C@H](C)[C@@H](CN(C)C(=O)Nc2ccc3c(c2)OCO3)Oc2c(NS(=O)(=O)c3cn(C)cn3)cccc2C1=O`, the cytotoxicity call is “inactive”. As to `CC(=O)CC(c1ccccc1)c1c(O)c2ccccc2oc1=O` (configuration not stated), the cytotoxicity call is “active”.

For the compound `Nn1c(CO)nc2ccccc21`, the cytotoxicity call was “inactive”.

On to `CN(C)CC#Cc1ccc([C@@H]2[C@@H](CO)N3C(=O)CN(C(=O)c4cccnc4)C[C@H]23)cc1`, for which the cytotoxicity call is “inactive”. `C[C@@H]1CCCCO[C@H](CN(C)C(=O)Nc2ccc(F)cc2)[C@H](C)CN([C@@H](C)CO)C(=O)c2cc(NC(=O)Nc3cccc4ccccc34)ccc2O1`: the cytotoxicity call is “inactive”. Consider `N=c1c(C(=O)NC[C@H]2CCCO2)cc2c(=O)n3ccccc3nc2n1CCCN1CCOCC1`, for which the cytotoxicity call was “inactive”. As to `C[C@@H]1CN([C@H](C)CO)C(=O)c2c(c3ccccc3n2C)-c2ccccc2CO[C@@H]1CN(C)C(=O)Nc1ccc(F)cc1`, the cytotoxicity call was “inactive”. Under `O=C(N[C@@H]1CC[C@@H](CCn2cc(C3(O)CCCC3)nn2)O[C@H]1CO)C1CCOCC1` stands “inactive”.

In the case of `C[C@@H]1CCCCO[C@H](CN(C)C(=O)Nc2ccc(F)cc2)[C@@H](C)CN([C@@H](C)CO)C(=O)c2cc(NS(=O)(=O)c3ccc(F)cc3)ccc2O1`, the cytotoxicity call is “active”.

With `COC(=O)CNC(=O)c1ccc(S(=O)(=O)N2CCOCC2)cc1`, the cytotoxicity call is “inactive”. In the case of `C[C@H](CO)N1C[C@H](C)[C@@H](CN(C)S(=O)(=O)c2ccc(Cl)cc2)OCCCC[C@H](C)Oc2ccc(NC(=O)Nc3ccc(F)cc3)cc2C1=O`, the cytotoxicity call is “inactive”. Take `CC(C)NC(=O)Nc1ccc2c(c1)C(=O)N([C@H](C)CO)C[C@H](C)[C@@H](CN(C)Cc1ccc(C(F)(F)F)cc1)OCCCC[C@H](C)O2`: the cytotoxicity call is “inactive”.

The values above are taken from the antibiotic and cytotoxicity screens of Wong et al. (2023).
